Laboratory results published in PubChem BioAssay (Tox21).
A number with no mark means an inactive call. Results filed as inconclusive are left out. Entries that show only a call come without a potency. Calls of active or inactive are those of the source. Unless noted, the call rests on the fitted dose curve; in most records, active means well fitted curve in the direction sought with a large enough effect in the repeat runs; inconclusive means weak or mixed curves; inactive means no such curve, though single readings can be large; an effect the other way counts as inactive or inconclusive.

What was measured:
[1] = qHTS assay to identify small molecule antagonists of the sonic hedgehog signaling (Shh) pathway (AID 1259369; calls by dose curve; further: nearly all actives have a fitted effect of over 45% in size; further: potency means the concentration at half of the fitted maximal effect)
In short: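 Read-out is luminescence from a firefly luciferase gene controlled by the Gli1 response element, in 3T3Gli1-Luc cells pre-incubated 4hr then exposed to compounds and conditioned medium for 24hr.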

[2] = biological target: Estrogen receptor beta (Homo sapiens) (UniProt Q92731); assay: qHTS assay to identify small molecule agonists of the estrogen receptor beta (ER-beta) signaling pathway (AID 1259377; active means well fitted activation curve with a large enough effect in the signal ratio in the repeat runs, not every such curve was filed as active; the % refers to the signal ratio)
Chain of Estrogen receptor beta (Homo sapiens) (Q92731 whole entry, looked up): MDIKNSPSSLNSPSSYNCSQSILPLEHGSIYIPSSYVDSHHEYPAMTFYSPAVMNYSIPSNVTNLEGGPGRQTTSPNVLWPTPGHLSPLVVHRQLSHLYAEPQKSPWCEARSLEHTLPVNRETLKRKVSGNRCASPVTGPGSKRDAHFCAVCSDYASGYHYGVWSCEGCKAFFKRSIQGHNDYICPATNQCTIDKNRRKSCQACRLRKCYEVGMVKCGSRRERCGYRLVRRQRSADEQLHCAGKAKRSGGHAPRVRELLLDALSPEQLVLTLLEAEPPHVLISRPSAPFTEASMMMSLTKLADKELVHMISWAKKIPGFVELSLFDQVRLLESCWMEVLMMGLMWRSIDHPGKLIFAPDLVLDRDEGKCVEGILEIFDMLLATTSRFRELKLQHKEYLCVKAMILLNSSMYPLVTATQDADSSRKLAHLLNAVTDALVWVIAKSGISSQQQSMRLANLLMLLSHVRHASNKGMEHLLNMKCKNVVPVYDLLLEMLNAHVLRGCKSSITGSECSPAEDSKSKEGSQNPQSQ
In short: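 Ratiometric beta-lactamase FRET read-out came after 2 h substrate loading at room temperature. It followed 16 h compound treatment at 37C of GripTite HEK293T cells carrying a UAS-bla reporter, plated in 2% charcoal-stripped FBS medium.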

[3] = biological target: Estrogen receptor beta (Homo sapiens) (UniProt Q92731); assay: qHTS assay to identify small molecule antagonists of the estrogen receptor beta (ER-beta) signaling pathway (AID 1259378; active means well fitted inhibition curve with a large enough effect in the signal ratio in the repeat runs, not every such curve was filed as active; the % refers to the signal ratio; further: potency means the concentration at half of the fitted maximal effect)
In short: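 ER-beta-UAS-bla HEK293T (GripTite) cells in 2% charcoal-stripped FBS medium were preincubated 6 hr at 37C, dosed with compound, then stimulated with 1 nM E2 (final) for 16 hr; beta-lactamase reporter read by B/G FRET fluorescence after 2 hr substrate loading.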

[4] = qHTS assay to identify small molecule agonists of the androgen receptor (AR) signaling pathway in the presence of an antagonist - cell viability counter screen (AID 1259379);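 further: MDA-kb2 human breast cancer cells carrying an MMTV luciferase reporter; series mostly up to about 92 µM; nearly all actives have a fitted effect of over 25% in size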
In short: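 Each compound was tested at 15 concentrations on MDA-kb2 cells in the presence of 3.0uM nilutamide. Viability was measured by CellTiter-Fluor fluorescence after a 16 hr incubation at 37C in a CO2-free atmosphere.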

[5] = qHTS assay to identify small molecule agonists of the estrogen receptor beta (ER-beta) signaling pathway - cell viability counter screen (AID 1259380); further: nearly all actives have a fitted effect of over 30% in size; further: potency means the concentration at half of the fitted maximal effect
In short: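 Compounds dissolved in DMSO were pin-transferred onto ER-beta-UAS-bla HEK293T cells that had settled 6 hr, and exposure ran 16 hr at 37C. Following the reporter read, CellTiter-Glo luminescence after 30 min at room temperature indicated cytotoxicity.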

[6] = biological target: Androgen receptor (Homo sapiens) (UniProt P10275); assay: qHTS assay to identify small molecule agonists of the androgen receptor (AR) signaling pathway in the presence of an antagonist (AID 1259381; calls by dose curve; further: nearly all actives have a fitted effect of over 15% in size)
Chain of Androgen receptor (Homo sapiens) (P10275 whole entry, looked up): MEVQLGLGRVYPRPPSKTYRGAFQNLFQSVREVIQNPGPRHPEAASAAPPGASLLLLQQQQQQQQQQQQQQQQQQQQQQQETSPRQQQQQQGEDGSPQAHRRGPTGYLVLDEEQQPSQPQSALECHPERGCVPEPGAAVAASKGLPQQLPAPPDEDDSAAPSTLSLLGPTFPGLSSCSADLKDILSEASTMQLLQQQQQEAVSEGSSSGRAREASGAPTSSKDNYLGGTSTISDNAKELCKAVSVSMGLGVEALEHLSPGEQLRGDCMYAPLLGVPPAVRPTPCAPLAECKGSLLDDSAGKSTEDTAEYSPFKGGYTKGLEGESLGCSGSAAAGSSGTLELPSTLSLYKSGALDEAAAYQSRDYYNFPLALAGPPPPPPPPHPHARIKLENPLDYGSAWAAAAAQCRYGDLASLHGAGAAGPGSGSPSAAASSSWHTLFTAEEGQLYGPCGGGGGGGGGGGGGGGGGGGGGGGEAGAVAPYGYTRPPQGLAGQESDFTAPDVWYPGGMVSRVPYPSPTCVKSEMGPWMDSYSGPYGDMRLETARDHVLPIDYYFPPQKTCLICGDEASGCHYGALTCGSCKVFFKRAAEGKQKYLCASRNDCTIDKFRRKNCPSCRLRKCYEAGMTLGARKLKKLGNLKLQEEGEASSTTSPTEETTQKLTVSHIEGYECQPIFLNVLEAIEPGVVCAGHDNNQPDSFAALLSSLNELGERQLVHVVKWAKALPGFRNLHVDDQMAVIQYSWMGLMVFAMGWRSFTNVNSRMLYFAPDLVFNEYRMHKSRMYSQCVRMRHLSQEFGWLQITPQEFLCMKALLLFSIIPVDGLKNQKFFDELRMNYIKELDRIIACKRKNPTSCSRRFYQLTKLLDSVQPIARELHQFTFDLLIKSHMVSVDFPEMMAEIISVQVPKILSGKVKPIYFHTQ
In short: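 Plated MDA-kb2 cells (3,000/well) were pre-incubated 5hr, given nilutamide (3.0uM final) or buffer, then dosed with compounds in DMSO at 15 concentrations. Luciferase activity was quantified by luminescence after 16hr at 37C.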

[7] = qHTS assay to identify small molecule antagonists of the estrogen receptor beta (ER-beta) signaling pathway - cell viability counter screen (AID 1259382); further: series mostly up to about 92 µM; nearly all actives have a fitted effect of over 55% in size
In short: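 CellTiter-Glo ATP luminescence measured after the LiveBLAzer read in the same wells; ER-beta-UAS-bla HEK293T cells, 16 hr compound treatment with 1nM 17-beta-estradiol agonist at 37C, 5% CO2.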

[8] = biological target: Estrogen receptor (Homo sapiens) (UniProt P03372); assay: qHTS assay to identify small molecule agonists of the estrogen receptor alpha (ER-alpha) signaling pathway in the presence of an antagonist (AID 1259383; calls by dose curve; further: top concentration of the series differs between compounds; nearly all actives have a fitted effect of over 15% in size)
Chain of Estrogen receptor (Homo sapiens) (P03372 whole entry, looked up): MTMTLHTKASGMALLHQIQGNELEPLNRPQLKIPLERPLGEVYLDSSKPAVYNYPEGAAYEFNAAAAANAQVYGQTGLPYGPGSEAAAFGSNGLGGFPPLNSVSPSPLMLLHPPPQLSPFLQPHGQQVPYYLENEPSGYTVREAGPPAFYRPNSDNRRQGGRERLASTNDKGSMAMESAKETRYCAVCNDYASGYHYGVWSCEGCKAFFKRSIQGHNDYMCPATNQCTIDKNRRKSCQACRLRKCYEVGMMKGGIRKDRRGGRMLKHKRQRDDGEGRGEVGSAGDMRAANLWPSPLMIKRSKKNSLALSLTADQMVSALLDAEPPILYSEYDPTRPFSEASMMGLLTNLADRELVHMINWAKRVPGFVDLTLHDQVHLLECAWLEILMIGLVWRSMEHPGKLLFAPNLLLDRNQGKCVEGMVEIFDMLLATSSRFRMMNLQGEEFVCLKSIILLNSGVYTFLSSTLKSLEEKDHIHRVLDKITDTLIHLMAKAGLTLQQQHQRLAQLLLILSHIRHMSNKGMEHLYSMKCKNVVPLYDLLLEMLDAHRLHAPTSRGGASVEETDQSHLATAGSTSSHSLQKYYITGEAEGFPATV
In short: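 Luminescent ERE-luciferase reporter, VM7Luc4E2 cells (endogenous ER-alpha); 10.0nM ICI-182,780 final; 15-point compound titration; 22hr at 37C; ONE-Glo, 30min RT.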

[9] = qHTS assay to identify small molecule agonists or antagonists of the thyroid stimulating hormone receptor (TSHR) signaling pathway - wild type cell line counter screen (AID 1259384; calls by dose curve)
In short: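 Wild-type HEK293 cells were plated 18 h at 37 C/5% CO2, pin-dosed with compound plus Ro20-1724 medium, held 30 min at room temperature, then given cAMP-d2 and anti-cAMP-cryptate; fluorescence was read after 1 h. Fifteen concentrations, triplicate.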

[10] = biological target: Thyrotropin receptor (Homo sapiens) (UniProt P16473); assay: qHTS assay to identify small molecule antagonists of the thyroid stimulating hormone receptor (TSHR) signaling pathway (AID 1259385; calls by dose curve; further: nearly all actives have a fitted effect of over 20% in size)
Chain of Thyrotropin receptor (Homo sapiens) (P16473 whole entry, looked up): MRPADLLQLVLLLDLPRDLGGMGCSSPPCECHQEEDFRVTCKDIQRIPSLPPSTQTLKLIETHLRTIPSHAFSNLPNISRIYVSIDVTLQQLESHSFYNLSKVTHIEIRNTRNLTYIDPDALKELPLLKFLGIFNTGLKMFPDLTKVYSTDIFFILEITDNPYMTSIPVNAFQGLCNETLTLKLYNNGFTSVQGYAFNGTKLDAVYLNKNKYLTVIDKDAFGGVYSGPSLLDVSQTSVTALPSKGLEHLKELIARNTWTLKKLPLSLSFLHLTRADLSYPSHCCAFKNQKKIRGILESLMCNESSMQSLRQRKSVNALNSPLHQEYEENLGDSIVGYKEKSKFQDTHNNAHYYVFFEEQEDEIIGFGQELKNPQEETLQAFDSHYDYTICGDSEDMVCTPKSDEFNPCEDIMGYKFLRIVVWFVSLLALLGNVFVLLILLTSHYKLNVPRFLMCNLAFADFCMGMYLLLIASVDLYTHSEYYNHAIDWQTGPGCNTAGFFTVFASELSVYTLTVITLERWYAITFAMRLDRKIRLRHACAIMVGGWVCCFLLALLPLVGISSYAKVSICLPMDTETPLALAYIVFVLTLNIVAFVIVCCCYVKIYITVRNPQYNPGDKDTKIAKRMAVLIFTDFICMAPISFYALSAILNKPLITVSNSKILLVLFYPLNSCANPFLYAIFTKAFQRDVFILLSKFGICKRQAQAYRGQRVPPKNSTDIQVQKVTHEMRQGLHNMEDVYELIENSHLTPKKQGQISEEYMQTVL
In short: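 TSHR-HEK293 cells were plated and held 18 h at 37C/5% CO2, then given compound plus Ro20-1724 and stimulated with TSH at 1.5 ng/mL final. After 30 min at room temperature, cAMP was detected with cAMP-d2/anti-cAMP-cryptate (1 h) by fluorescence.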

[11] = qHTS assay to identify small molecule agonists of the estrogen receptor alpha (ER-alpha) signaling pathway in the presence of an antagonist - cell viability counter screen (AID 1259386);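 further: series mostly up to about 92 µM; cells exposed to compounds for 22 h at 37 °C before the viability read; nearly all actives have a fitted effect of over 30% in size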
In short: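 Using estrogen-depleted VM7Luc4E2 cells, the 15-concentration compound series was applied together with 10.0nM ICI-182,780 and incubated 22hr at 37C/5% CO2. Cell viability was then scored by CellTiter-Fluor.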

[12] = biological target: Progesterone receptor (Homo sapiens) (UniProt P06401); assay: qHTS assay to identify small molecule agonists of the progesterone receptor (PR) signaling pathway (AID 1346784; calls by dose curve; further: nearly all actives have a fitted effect of over 30% in size)
Chain of Progesterone receptor (Homo sapiens) (P06401 whole entry, looked up): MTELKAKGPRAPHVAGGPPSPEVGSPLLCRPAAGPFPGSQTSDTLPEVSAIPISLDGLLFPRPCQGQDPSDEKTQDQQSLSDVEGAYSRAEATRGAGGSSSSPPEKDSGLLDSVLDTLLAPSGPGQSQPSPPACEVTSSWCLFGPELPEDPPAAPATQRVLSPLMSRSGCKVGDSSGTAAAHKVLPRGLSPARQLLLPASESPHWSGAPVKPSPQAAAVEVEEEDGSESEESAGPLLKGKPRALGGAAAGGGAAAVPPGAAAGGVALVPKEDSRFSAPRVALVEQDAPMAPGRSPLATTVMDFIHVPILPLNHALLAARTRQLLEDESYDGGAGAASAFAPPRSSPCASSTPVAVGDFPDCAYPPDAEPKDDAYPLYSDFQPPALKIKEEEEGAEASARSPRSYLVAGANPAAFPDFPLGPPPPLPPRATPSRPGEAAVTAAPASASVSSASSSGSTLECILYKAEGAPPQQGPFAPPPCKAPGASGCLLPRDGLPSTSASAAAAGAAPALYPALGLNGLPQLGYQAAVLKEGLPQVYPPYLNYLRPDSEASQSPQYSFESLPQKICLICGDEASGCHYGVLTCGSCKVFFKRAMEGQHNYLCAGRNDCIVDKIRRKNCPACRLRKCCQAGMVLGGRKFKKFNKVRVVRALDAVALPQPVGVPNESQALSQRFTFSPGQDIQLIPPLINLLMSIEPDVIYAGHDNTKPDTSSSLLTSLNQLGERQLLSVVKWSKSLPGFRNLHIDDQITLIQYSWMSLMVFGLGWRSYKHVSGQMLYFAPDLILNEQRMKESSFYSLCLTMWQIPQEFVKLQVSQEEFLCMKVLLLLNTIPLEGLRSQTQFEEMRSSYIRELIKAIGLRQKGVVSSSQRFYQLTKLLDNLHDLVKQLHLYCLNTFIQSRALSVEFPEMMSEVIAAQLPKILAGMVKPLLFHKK
In short: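 Agonist qHTS: compounds pinned onto 3,000 PR-UAS-bla HEK 293T cells per well in charcoal-stripped serum medium, 16hr at 37C, then beta-lactamase activity measured by LiveBLAzer FRET fluorescence after 2 hours at room temperature.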

[13] = biological target: Progesterone receptor (Homo sapiens) (UniProt P06401); assay: qHTS assay to identify small molecule antagonists of the progesterone receptor (PR) signaling pathway (AID 1346795; active means well fitted inhibition curve with a large enough effect in the signal ratio in the repeat runs, not every such curve was filed as active; the % refers to the signal ratio; further: potency means the concentration at half of the fitted maximal effect)
In short: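 Antagonist mode with agonist R5020 at 1 nM final and 16 hr incubation at 37C. Reporter was beta-lactamase driven by UAS in HEK293T (PR-UAS-bla), 2% charcoal-stripped serum; signal from LiveBLAzer FRET substrate, 2 hr at room temperature.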

[14] = qHTS assay to identify small molecule antagonists of the progesterone receptor (PR) signaling pathway - cell viability counter screen (AID 1346798); further: series mostly up to about 92 µM; nearly all actives have a fitted effect of over 50% in size
In short: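 Cytotoxicity read as CellTiter-Glo luminescence (30 min, room temperature) in the same wells as the beta-lactamase readout. HEK293T PR-UAS-bla cells in charcoal-stripped 2% FBS received compound and R5020, then 16 h at 37C, 5% CO2.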

[15] = qHTS assay to identify small molecule agonists of the progesterone receptor (PR) signaling pathway - cell viability counter screen (AID 1346799; calls by dose curve; further: nearly all actives have a fitted effect of over 45% in size)
In short: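 Cytotoxicity measured by CellTiter-Glo luminescence (30 min, RT) in the same wells as the PR beta-lactamase agonist read. Those HEK293T cells had 16 h compound treatment at 37 C in 2% charcoal-stripped FBS medium.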

[16] = qHTS assay to identify small molecule antagonists of the TGF-beta/Smad signaling pathway - cell viability counter screen (AID 1346824); further: nearly all actives have a fitted effect of over 50% in size
In short: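 SBE-bla HEK 293T cells were plated overnight at 37 C, then given compounds in DMSO plus TGF-beta1 (added as 0.25 ng/mL solution) for 5 hr. After the bla read, CellTiter-Glo was added to the same wells and luminescence read after 30 min at room temperature.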

[17] = qHTS assay to identify small molecule agonists of the TGF-beta/Smad signaling pathway - cell viability counter screen (AID 1346829); further: top concentration of the series differs between compounds; nearly all actives have a fitted effect of over 45% in size
In short: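 Here the cytotoxicity of library compounds is measured in SBE-bla HEK 293T cells treated for 5 hr, using CellTiter-Glo added to wells already read for the beta-lactamase reporter.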

[18] = qHTS assay to identify small molecule agonists of the TGF-beta/Smad signaling pathway (AID 1346859; active means well fitted activation curve with a large enough effect in the signal ratio in the repeat runs, not every such curve was filed as active; the % refers to the signal ratio; further: series mostly up to about 77 µM)
In short: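 Fluorescence (ex 405 nm; em 460 and 530 nm) was read 2 h after LiveBLAzer FRET substrate at RT. The preceding compound treatment of overnight-plated SBE-bla HEK293T cells lasted 5 h at 37 C.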

[19] = biological target: Thyrotropin-releasing hormone receptor (Homo sapiens) (UniProt P34981); assay: qHTS assay to identify small molecule agonists of the thyrotropin-releasing hormone receptor (TRHR) signaling pathway (AID 1346891; calls by dose curve; further: series mostly up to about 58 µM)
Chain of Thyrotropin-releasing hormone receptor (Homo sapiens) (P34981 whole entry, looked up): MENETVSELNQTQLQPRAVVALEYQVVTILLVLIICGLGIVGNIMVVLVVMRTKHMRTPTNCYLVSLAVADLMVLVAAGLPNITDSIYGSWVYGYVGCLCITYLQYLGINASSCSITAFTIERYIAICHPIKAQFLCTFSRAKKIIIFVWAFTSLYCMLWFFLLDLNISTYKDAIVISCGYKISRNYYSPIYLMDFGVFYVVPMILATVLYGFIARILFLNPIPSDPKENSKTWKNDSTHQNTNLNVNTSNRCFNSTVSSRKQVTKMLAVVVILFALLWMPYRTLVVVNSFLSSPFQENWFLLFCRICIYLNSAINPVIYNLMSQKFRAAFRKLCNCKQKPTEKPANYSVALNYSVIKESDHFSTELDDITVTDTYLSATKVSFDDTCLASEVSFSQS
In short: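 Agonist-mode intracellular calcium readout: kinetic fluorescence over 3 min at 1 s intervals after compound addition to TRHR-HEK293 cells (18 h seeded, 2 h dye-loaded at 37 C). Fifteen concentrations, triplicates.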

[20] = biological target: Thyrotropin-releasing hormone receptor (Homo sapiens) (UniProt P34981); assay: qHTS assay to identify small molecule antagonists of the thyrotropin-releasing hormone receptor (TRHR) signaling pathway (AID 1346877; active means well fitted inhibition curve with a large enough effect in the repeat runs, not every such curve was filed as active; further: series mostly up to about 51 µM)
In short: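 Calcium signal in dye-loaded TRHR/HEK293 cells; compounds added 5 min before TRH (1 nM final); fluorescence monitored 3 min at 1 s steps.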

SMILES | Potency [1] | Potency [2] | Potency [3] | Potency [4] | Potency [5] | Potency [6] | Potency [7] | Potency [8] | outcome [9] | Potency [10] | Potency [11] | Potency [12] | Potency [13] | Potency [14] | Potency [15] | Potency [16] | Potency [17] | outcome [18] | Potency [19] | Potency [20]
Brc1ccccc1 | inactive | inactive | inactive | inactive | inactive | inactive | inactive | inactive | inactive | inactive | inactive | inactive | inactive | inactive | inactive | inactive | inactive | inactive | inactive | 
O=C(CBr)Nc1ccc(Cl)cc1C(=O)c1ccccc1F | inactive | inactive | inactive | inactive | inactive | inactive |  | inactive | inactive | inactive | inactive | inactive | 21.1 µM (active) | inactive | inactive | inactive | inactive | inactive |  | 
C=CCC1([C@H](C)CCC)C(=O)NC(=O)NC1=O | inactive | inactive | inactive | inactive | inactive |  | inactive | inactive | inactive | inactive | inactive | inactive | inactive | inactive | inactive | inactive | inactive | inactive | inactive | inactive
CCCCCCC#N | inactive | inactive | inactive | inactive | inactive |  | inactive | inactive |  | inactive | inactive | inactive | inactive | inactive | inactive | inactive | inactive | inactive | inactive | inactive
CCCCC(O)(Cn1cncn1)c1ccc(Cl)cc1Cl (configuration not stated) | 19.3 µM (active) | inactive | 48.5 µM (active) | inactive | 68.5 µM (active) | inactive |  | inactive |  |  | inactive |  | 17.2 µM (active) |  |  | inactive | inactive | inactive | inactive | 
CCCCCC[N+](=O)[O-] | inactive | inactive | inactive | inactive | inactive | inactive | inactive |  | inactive | inactive | inactive | inactive | inactive | inactive | inactive | inactive | inactive | inactive | inactive | 
CC(=O)C(C)(C)C | inactive | inactive | inactive | inactive | inactive |  | inactive | inactive | inactive | inactive | inactive | inactive | inactive | inactive | inactive | inactive | inactive | inactive | inactive | inactive
C[C@@H]1CC[C@H]2[C@@H](C)C(=O)O[C@@H]3O[C@@]4(C)CC[C@@H]1[C@]32OO4 | inactive | inactive | inactive | inactive | inactive | inactive |  |  | inactive | inactive | inactive | inactive | inactive | inactive | inactive | inactive | inactive | inactive | inactive | 
Cc1cc(=O)[nH]o1 | inactive | inactive | inactive | inactive | inactive | inactive | inactive | inactive | inactive | inactive | inactive | inactive | inactive | inactive | inactive | inactive | inactive | inactive | inactive | inactive
CCOP(=S)(OCC)SCSCC | inactive | inactive | inactive | inactive | inactive |  | inactive | inactive |  | inactive | inactive | inactive |  | inactive | inactive | inactive | inactive | inactive | inactive | 
Clc1cccc(SC2CCNCC2)n1 | 26.6 µM (active) | inactive | inactive | inactive | inactive |  | inactive | inactive | inactive | inactive | inactive | inactive | inactive | inactive | inactive | inactive | inactive | inactive |  | 
CC(=O)CCC(C)=O | inactive | inactive | inactive | inactive | inactive |  | inactive | inactive | inactive |  | inactive | inactive | inactive | inactive | inactive | inactive | inactive | inactive |  | 
CCCN(CC1CC1)c1c([N+](=O)[O-])cc(C(F)(F)F)cc1[N+](=O)[O-] | inactive | inactive | inactive | inactive | inactive |  | inactive | inactive | inactive | inactive | inactive | inactive |  | inactive | inactive | inactive | inactive | inactive | inactive | inactive
NC(=O)CI | inactive | inactive | inactive | inactive | inactive |  | inactive | inactive | inactive |  | inactive | inactive | inactive | inactive | inactive | inactive | inactive | inactive | inactive | inactive
CCOP(=S)(Oc1ccc([N+](=O)[O-])cc1)c1ccccc1 (configuration not stated) | inactive | inactive | inactive | inactive | inactive |  | inactive | inactive |  |  | inactive | inactive | 2.17 µM (active) | inactive |  | inactive | inactive | inactive |  | 
COC(C)(C)CCC[C@H](C)C/C=C/C(C)=C/C(=O)OC(C)C | inactive | inactive | inactive | inactive | inactive | inactive | inactive |  | inactive | inactive | inactive | inactive | inactive | inactive |  | inactive | inactive | inactive | inactive | inactive
